# According to ChEMBL document CHEMBL1961873, “Compounds: GSK PKIS; Assays: Nanosyn kinase panel” (2012):
# Tests used:
# [1] = target: Sphingosine kinase 1 (Homo sapiens) (UniProt Q9NYA1); settings: at 1 µM;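 further: mean SPHK1 inhibition value reported from the GSK PKIS kinase panel screen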
# [2] = target: T1, Sphingosine kinase 2 (Homo sapiens) (UniProt Q9NRA0); settings: at 0.1 µM
# T1 sequence (whole entry): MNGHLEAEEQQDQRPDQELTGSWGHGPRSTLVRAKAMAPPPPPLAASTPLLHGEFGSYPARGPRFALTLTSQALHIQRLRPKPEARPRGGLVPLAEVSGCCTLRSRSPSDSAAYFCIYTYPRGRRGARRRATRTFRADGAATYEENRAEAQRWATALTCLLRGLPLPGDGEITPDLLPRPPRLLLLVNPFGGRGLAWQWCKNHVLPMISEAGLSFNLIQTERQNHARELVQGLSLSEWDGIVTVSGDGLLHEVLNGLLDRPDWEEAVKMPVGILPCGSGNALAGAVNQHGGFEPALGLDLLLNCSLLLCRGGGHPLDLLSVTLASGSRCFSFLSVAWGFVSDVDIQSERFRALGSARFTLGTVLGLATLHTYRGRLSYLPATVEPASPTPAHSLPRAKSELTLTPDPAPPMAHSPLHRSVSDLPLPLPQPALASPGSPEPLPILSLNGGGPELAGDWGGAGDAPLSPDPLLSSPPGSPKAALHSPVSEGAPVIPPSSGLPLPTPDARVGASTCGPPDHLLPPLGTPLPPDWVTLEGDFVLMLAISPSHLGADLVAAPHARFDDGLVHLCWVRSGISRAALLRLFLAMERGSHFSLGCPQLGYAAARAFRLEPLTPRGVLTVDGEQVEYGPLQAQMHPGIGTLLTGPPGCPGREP
# [3] = target: T1, Sphingosine kinase 2 (Homo sapiens); settings: at 1 µM
# [4] = target: Casein kinase II subunit alpha (Homo sapiens) (UniProt P68400); settings: at 0.1 µM
# Casein kinase II subunit alpha (Homo sapiens), sequence (P68400 whole entry, looked up): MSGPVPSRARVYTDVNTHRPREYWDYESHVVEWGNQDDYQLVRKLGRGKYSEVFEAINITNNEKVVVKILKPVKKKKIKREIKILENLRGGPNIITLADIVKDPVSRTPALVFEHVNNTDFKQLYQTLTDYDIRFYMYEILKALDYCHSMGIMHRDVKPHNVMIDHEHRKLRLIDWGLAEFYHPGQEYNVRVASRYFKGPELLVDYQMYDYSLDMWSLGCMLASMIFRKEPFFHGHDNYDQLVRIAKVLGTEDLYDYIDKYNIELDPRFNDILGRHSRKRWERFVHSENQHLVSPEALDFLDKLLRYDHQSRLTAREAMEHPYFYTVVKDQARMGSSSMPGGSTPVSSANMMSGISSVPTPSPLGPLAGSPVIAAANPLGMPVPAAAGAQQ
# [5] = target: Casein kinase II subunit alpha (Homo sapiens) (UniProt P68400); settings: at 1 µM
# [6] = target: T2, Inhibitor of nuclear factor kappa-B kinase subunit alpha (Homo sapiens) (UniProt O15111); settings: at 0.1 µM
# T2 sequence (whole entry): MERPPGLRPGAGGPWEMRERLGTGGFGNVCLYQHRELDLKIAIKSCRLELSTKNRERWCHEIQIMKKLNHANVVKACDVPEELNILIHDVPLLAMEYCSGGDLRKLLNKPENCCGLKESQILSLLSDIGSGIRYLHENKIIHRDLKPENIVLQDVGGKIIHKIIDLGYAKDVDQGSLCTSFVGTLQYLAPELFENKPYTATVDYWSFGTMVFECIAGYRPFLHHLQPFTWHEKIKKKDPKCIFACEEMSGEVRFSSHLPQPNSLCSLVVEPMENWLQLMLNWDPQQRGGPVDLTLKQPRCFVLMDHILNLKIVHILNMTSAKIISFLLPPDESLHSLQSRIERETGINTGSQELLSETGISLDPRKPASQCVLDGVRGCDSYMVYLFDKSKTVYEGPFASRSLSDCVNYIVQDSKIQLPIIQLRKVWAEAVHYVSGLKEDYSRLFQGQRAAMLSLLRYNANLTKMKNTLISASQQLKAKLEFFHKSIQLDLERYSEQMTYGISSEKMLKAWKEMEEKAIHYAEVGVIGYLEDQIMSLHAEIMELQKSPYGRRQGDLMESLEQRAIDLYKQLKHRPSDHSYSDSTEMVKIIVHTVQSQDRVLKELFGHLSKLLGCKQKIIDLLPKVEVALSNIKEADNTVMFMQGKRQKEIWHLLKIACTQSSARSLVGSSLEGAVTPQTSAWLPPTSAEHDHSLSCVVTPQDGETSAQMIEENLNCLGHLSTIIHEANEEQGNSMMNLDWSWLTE
# [7] = target: T2, Inhibitor of nuclear factor kappa-B kinase subunit alpha (Homo sapiens); settings: at 1 µM
# [8] = target: T3, Inhibitor of nuclear factor kappa-B kinase subunit beta (Homo sapiens) (UniProt O14920); settings: at 0.1 µM
# T3 sequence (whole entry): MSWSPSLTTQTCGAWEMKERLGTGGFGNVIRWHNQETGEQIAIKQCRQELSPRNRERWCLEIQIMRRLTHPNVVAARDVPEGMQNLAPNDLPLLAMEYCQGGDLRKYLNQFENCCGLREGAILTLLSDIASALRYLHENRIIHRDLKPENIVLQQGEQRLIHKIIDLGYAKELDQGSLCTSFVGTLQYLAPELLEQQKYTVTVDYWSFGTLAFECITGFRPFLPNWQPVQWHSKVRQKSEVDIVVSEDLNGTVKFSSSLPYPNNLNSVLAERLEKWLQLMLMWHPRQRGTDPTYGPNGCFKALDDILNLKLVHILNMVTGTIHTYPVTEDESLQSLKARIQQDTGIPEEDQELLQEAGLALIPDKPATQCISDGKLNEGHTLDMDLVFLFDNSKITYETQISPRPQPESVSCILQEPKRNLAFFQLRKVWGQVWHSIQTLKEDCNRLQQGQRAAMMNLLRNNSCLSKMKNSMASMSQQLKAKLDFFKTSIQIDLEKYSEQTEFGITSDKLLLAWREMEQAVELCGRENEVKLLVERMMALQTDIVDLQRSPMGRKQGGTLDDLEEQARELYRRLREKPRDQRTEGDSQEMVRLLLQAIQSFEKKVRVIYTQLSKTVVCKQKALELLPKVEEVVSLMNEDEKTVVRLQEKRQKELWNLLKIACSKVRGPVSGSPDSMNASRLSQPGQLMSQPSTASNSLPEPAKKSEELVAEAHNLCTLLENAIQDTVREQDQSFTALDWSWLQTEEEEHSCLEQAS
# [9] = target: T3, Inhibitor of nuclear factor kappa-B kinase subunit beta (Homo sapiens); settings: at 1 µM
# [10] = target: T4, Inhibitor of nuclear factor kappa-B kinase subunit epsilon (Homo sapiens) (UniProt Q14164); settings: at 0.1 µM
# T4 sequence (whole entry): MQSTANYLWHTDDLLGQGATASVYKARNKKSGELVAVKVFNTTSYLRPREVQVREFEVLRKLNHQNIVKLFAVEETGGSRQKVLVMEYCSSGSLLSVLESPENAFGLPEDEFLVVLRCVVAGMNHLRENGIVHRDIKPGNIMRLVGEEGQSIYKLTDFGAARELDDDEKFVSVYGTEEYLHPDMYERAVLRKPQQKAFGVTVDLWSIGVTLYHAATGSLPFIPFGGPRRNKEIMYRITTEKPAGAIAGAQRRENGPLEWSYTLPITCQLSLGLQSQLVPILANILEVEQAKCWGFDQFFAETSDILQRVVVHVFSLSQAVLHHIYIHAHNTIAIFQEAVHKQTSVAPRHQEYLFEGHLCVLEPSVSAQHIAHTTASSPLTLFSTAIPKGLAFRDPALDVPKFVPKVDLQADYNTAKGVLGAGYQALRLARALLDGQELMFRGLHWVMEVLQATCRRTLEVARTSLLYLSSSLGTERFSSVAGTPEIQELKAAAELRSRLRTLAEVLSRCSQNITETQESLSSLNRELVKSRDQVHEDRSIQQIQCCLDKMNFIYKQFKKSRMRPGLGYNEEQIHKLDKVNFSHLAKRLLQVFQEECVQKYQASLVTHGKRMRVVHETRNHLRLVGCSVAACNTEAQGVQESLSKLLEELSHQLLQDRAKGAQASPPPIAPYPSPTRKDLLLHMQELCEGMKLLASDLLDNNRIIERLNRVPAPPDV
# [11] = target: T4, Inhibitor of nuclear factor kappa-B kinase subunit epsilon (Homo sapiens); settings: at 1 µM
# [12] = target: T5, Serine/threonine-protein kinase Nek1 (Homo sapiens) (UniProt Q96PY6); settings: at 0.1 µM
# T5 sequence (whole entry): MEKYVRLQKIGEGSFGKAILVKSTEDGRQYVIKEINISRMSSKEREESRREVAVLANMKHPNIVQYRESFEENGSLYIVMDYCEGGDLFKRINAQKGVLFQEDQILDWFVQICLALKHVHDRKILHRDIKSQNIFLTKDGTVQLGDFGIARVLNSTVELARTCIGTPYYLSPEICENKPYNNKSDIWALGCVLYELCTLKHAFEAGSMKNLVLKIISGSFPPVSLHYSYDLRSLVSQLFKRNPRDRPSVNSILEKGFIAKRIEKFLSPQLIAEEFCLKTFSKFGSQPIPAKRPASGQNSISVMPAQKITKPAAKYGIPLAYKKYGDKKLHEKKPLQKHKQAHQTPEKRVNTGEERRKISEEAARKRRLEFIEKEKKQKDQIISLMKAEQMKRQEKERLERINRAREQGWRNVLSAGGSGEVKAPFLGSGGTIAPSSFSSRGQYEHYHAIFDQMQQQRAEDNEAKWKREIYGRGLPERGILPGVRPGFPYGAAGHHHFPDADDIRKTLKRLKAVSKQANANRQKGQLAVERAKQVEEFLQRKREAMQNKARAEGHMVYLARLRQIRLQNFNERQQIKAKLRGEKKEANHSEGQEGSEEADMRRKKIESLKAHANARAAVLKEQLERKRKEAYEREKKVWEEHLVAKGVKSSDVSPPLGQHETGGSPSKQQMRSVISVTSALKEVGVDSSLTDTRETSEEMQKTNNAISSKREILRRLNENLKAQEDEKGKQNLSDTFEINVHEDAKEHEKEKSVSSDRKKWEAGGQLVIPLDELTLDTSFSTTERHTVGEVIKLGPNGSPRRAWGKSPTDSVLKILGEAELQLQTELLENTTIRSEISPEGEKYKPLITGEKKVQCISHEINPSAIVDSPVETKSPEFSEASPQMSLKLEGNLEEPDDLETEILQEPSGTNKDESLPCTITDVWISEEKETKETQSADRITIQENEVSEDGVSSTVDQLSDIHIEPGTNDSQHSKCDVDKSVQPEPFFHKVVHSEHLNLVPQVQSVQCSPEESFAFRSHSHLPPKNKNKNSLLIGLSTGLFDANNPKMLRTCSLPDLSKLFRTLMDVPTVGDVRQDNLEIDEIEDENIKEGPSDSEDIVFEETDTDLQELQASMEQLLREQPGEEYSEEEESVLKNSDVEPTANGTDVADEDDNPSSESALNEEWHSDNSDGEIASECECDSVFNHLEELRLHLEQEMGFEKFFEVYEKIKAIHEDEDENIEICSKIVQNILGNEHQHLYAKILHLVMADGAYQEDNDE
# [13] = target: T5, Serine/threonine-protein kinase Nek1 (Homo sapiens); settings: at 1 µM
# [14] = target: T6, Serine/threonine-protein kinase Nek2 (Homo sapiens) (UniProt P51955); settings: at 0.1 µM
# T6 sequence (whole entry): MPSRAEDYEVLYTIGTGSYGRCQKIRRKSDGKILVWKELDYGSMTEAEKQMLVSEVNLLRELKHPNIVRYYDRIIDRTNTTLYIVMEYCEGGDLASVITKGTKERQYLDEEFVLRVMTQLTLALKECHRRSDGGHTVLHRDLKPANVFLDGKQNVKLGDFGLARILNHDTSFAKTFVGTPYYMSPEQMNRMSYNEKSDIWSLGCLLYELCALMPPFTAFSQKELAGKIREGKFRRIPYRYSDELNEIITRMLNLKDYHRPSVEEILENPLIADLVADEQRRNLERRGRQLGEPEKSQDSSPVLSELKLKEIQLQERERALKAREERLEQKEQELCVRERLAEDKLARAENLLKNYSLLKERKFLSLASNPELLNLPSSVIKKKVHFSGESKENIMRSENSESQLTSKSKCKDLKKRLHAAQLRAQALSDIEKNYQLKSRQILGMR
# [15] = target: T6, Serine/threonine-protein kinase Nek2 (Homo sapiens); settings: at 1 µM
# [16] = target: Serine/threonine-protein kinase Nek6 (Homo sapiens) (UniProt Q9HC98); settings: at 0.1 µM
# Serine/threonine-protein kinase Nek6 (Homo sapiens), sequence (Q9HC98 whole entry): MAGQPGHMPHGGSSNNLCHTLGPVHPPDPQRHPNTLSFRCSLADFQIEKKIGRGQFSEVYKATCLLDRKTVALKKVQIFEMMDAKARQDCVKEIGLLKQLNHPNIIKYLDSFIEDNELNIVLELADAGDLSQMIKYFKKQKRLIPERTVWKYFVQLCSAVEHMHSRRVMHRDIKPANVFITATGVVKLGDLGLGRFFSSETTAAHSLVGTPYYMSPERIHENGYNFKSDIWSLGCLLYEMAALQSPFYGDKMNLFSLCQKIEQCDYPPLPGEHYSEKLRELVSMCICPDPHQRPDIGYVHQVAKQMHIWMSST
# [17] = target: Serine/threonine-protein kinase Nek6 (Homo sapiens) (UniProt Q9HC98); settings: at 1 µM
# [18] = target: Serine/threonine-protein kinase Nek7 (Homo sapiens) (UniProt Q8TDX7); settings: at 0.1 µM
# Serine/threonine-protein kinase Nek7 (Homo sapiens), sequence (Q8TDX7 whole entry, looked up): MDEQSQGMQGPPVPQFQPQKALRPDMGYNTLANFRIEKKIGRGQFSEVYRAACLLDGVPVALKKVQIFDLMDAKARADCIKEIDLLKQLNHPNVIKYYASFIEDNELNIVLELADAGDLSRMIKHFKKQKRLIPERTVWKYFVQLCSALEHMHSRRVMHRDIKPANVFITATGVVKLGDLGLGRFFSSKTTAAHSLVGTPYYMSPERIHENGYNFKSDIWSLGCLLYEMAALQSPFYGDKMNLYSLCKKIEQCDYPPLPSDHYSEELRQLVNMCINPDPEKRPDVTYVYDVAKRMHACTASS
# [19] = target: Serine/threonine-protein kinase Nek7 (Homo sapiens) (UniProt Q8TDX7); settings: at 1 µM
# [20] = target: T7, Serine/threonine-protein kinase Nek9 (Homo sapiens) (UniProt Q8TD19); settings: at 0.1 µM;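 further: reported value is the mean percent inhibition of NEK9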
# T7 sequence (whole entry): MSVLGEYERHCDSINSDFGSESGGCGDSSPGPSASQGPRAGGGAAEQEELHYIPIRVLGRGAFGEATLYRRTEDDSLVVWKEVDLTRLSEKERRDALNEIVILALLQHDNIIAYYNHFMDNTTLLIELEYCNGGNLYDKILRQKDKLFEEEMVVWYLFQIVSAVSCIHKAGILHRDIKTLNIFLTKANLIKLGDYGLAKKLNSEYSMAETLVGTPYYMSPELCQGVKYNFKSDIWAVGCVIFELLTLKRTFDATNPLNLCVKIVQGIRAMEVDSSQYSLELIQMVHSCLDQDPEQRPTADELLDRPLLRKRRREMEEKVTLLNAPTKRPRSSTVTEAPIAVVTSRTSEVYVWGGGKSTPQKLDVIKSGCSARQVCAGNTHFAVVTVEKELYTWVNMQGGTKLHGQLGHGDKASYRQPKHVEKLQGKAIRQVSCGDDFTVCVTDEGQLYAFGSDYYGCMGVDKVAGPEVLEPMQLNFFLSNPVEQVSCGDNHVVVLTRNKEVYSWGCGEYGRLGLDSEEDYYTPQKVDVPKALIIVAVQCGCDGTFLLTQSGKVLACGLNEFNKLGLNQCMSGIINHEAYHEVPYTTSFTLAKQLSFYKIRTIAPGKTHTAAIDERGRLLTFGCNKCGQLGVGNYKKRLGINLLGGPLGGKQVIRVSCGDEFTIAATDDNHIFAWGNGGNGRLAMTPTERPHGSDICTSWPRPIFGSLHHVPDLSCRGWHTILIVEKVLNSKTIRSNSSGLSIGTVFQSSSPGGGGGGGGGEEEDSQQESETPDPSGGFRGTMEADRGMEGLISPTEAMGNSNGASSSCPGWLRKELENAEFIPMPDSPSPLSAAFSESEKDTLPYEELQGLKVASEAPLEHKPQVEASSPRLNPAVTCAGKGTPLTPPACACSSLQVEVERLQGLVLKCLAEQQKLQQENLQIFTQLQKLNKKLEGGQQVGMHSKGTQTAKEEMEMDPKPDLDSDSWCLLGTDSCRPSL
# Sphingosine kinase 1 (Homo sapiens), sequence (Q9NYA1 whole entry): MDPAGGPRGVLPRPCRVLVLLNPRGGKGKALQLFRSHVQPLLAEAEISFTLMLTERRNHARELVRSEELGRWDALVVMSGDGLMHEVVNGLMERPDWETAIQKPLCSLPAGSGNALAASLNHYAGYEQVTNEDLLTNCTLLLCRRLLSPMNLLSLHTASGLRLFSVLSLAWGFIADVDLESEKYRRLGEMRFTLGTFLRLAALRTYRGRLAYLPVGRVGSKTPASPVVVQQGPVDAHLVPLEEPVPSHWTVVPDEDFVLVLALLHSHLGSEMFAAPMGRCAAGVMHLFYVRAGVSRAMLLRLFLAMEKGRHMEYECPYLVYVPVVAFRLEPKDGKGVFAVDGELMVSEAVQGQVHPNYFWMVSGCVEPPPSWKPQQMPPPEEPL
SMILES,inhibition [1],inhibition [2],inhibition [3],inhibition [4],inhibition [5],inhibition [6],inhibition [7],inhibition [8],inhibition [9],inhibition [10],inhibition [11],inhibition [12],inhibition [13],inhibition [14],inhibition [15],inhibition [16],inhibition [17],inhibition [18],inhibition [19],inhibition [20]
COc1ccc(-c2coc3ncnc(N)c23)cc1,2.86%,1.04%,-0.88%,4.06%,-2.3%,4.01%,-4.53%,10.3%,9.84%,5.67%,4.6%,2.17%,2.92%,4.88%,4.8%,1.43%,2.31%,6.65%,4.79%,6.76%
COc1cc2ncn(-c3cc(O[C@H](C)c4ccccc4Cl)c(C(N)=O)s3)c2cc1OC,-3.88%,0.33%,-2.47%,5.76%,19.5%,6.13%,9.16%,3.99%,6.57%,8.51%,6.91%,29.8%,67.8%,12.1%,48.8%,2.67%,4.93%,3.58%,4.26%,62%
